# From PubChem BioAssay AID777 (Sanford-Burnham Center for Chemical Genomics, 2007)
# Among all 96,000 compounds or so, about 19,000 (20%) were called active. The list is a sample of the results. Values without a mark were called inactive.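 Rule for the calls: active = blocking of liver enzyme CYP2C9 beyond about 50% at 5 µM (limit read from the data); inactive = the rest.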
# Target: Cytochrome P450 2C9 (Homo sapiens) (UniProt P11712)
# Assay: blockers of cytochrome P450 2C9 activity – biochemical, luminescence, ADME assay, primary screen (AID 777)
# Conditions: CYP2C9 Supersomes, luciferin-H conversion, at 5 µM, active compounds read high
# Cytochrome P450 2C9 (Homo sapiens), sequence (P11712 whole entry, looked up): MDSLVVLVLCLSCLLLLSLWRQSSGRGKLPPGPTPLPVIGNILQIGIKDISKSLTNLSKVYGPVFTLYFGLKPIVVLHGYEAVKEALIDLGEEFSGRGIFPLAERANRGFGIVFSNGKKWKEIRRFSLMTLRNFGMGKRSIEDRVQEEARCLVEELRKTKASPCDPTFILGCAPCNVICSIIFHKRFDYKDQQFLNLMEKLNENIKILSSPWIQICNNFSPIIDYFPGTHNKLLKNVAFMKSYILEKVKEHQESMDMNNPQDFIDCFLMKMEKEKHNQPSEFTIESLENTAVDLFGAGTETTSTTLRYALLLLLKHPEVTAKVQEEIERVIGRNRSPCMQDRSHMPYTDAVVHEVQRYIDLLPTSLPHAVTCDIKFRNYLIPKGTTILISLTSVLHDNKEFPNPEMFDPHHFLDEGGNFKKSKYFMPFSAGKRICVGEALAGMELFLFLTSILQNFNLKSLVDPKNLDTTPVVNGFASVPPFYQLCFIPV
row,Structure (SMILES),inhibition
1,CCCNC(=O)c1ccccc1NC(=O)CSCc1ccc(OC)cc1,15.3%
2,CCCCNC(=O)CSc1nc2ccc(NC(=O)CSc3nnc(COc4ccccc4C)n3C)cc2s1,75.1% (active)
3,Cc1nn(C)cc1/C=C1\CCC/C(=C\c2cn(C)nc2C)C1=O,-46.5%
4,COc1ccccc1Oc1ccc(S(=O)(=O)Nc2cccnc2)cc1,84.9% (active)
5,COc1ccc(S(=O)(=O)NC(CC(=O)NCc2ccccc2OC)c2ccco2)cc1 (stereo not drawn),-43.6%
6,CCOC(=O)N1CCC(NC(=O)c2cnn3ccccc23)CC1,9.8%
7,CC(=O)c1cc(C#N)c(SCC(=O)C(C)(C)C)nc1C,22.5%
8,Cc1cccc(CCNS(=O)(=O)c2ccc(S(=O)(=O)NC3CCCC3)cc2)c1,65.4% (active)
9,Cc1cccn2c(=O)c3cc(C#N)c(=O)n(CCCN4CCOCC4)c3nc12,47%
10,CCOC(=O)Cn1c(CN(Cc2ccccc2)Cc2ccccc2)nc2c1c(=O)[nH]c(=O)n2C,48.8%
11,c1ccc2c(C[n+]3csc4ccccc43)cccc2c1,76.7% (active)
12,Cc1cc(=O)oc2ccc(OCC(=O)O)cc12,11.6%
13,CC1Cc2cc(/C(O)=C3\C(=O)C(=O)N(CCN4CCOCC4)C3c3ccccc3F)ccc2O1 (stereo not drawn),0.8%
14,Cc1ccc(NC(=O)C(C)c2cccc(C(=O)c3ccccc3)c2)cc1 (stereo not drawn),57.9% (active)
15,CN(C(=O)CC(NC(=O)c1ccccc1)(c1ccccc1)c1ccccc1)c1ccccc1,21.9%
16,COC(=O)C1=C(N)Oc2cc(C)oc(=O)c2C1c1cccnc1 (stereo not drawn),37.9%
17,O=C(c1ccc2c(c1)OCO2)N1CCNc2ccccc2C1,-40.3%
18,CCCCc1nnc(NC(=O)CSc2nc(C)cc(=O)[nH]2)s1,14%
19,Cn1c(Cc2cccc3ccccc23)nnc1SCC(=O)N1CCN(c2cccc(Cl)c2)CC1,-15.6%
20,CCc1ccc(N2CC(C(=O)NC3=NCCS3)CC2=O)cc1 (stereo not drawn),27.4%
21,CC(=O)N1Cc2ccccc2CC1C(=O)O (stereo not drawn),-18.6%
22,c1ccc(-c2nnc3n2NC(c2ccc4c(c2)OCO4)S3)cc1 (stereo not drawn),21.6%
23,Cc1ccc(NC2=NC(c3ccccc3)n3c(nc(C)cc3=O)N2)cc1 (stereo not drawn),35.5%
24,Cc1cccc(C(=O)NCCCN2CCCC2=O)c1,-4%
25,O=C(NCCc1ccc2c(c1)OCCO2)c1cc2ccccc2o1,35.2%
26,CCOc1ccccc1NC(=O)CCN1CCN(S(=O)(=O)c2ccc(OC)cc2)CC1,41.4%
27,CCN(CCCNC(=O)C1CCN(S(=O)(=O)c2cnc[nH]2)CC1)c1ccccc1,81.8% (active)
28,Cc1ccc(-c2noc(CCC(N)=O)n2)cc1,6.1%
